# In the library only some 19% were active in any assay of this set; here they are far more common.
# DT40 TDP1 CPT: DT40-hTDP1 cell growth loss with CPT | chicken DT40 Tdp1-/-;hTDP1 cells + 20 nM CPT, ATP luminescence, 48 h | Potency, µM (doses to about 46.2 µM), for the others: at the highest dose activity change, negative = growth inhibition, most hits filed as inhibitors | 420,000 compounds, 12% hits; further: potency means the concentration at half of the fitted maximal effect; nearly all actives have a fitted effect of over 55% in size
#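 Chicken DT40 Tdp1-/- cells complemented with human TDP1, 400 cells/well, exposed to compounds plus 20 nM camptothecin for at least 48 h at 37 C; viability read as ATP content by CellTiter-Glo luminescence.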
# IL1B secr inh: inhibitors of inflammasome signaling (IL-1 beta secretion); THP-1 LPS/ATP IL-1B secretion, AlphaLISA, 16 h; hits give low values; activity change, % at 57.5 µM; 360,000 compounds, 4.7% hits; AID 743279; in the data active means activity change below about -50%; inconclusive means mostly about -30% to -49%
#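 THP-1 cells pretreated 1 hr with compounds (up to 57.5 uM final), then stimulated with LPS (250 ng/mL final) plus ATP (1.25 mM final); secreted IL-1B measured by AlphaLISA after 16 hr, decreased signal indicating inhibition.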
# HT1080 IDH1KD tx: toxicity to HT-1080 IDH1 knockdown cells (counter line); 360,000 compounds, 2% hits; HT-1080 IDH1 knockdown viability, ATP luminescence, 48 h; Potency, µM (series often up to 46.1 µM), for the others: at the highest dose activity, negative = toxicity, most hits filed as cytotoxic; AID 686971;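 further: potency means the concentration at half of the fitted maximal effect; 0% = DMSO wells and -100% = cell-free medium wells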
#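 Viability of IDH1-knockdown HT-1080 fibrosarcoma cells was assessed by CellTiter-Glo after 48 h at 37 °C with titrated compound; concentration-effect curves were classified by fit quality and response size.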
# HT1080-NT tox: kills 2HG-producing HT-1080-NT fibrosarcoma cells | HT-1080-NT fibrosarcoma viability, CellTiter-Glo ATP luminescence, 48 h | 360,000 compounds, 1.6% hits | Potency, µM (top dose mostly 46.1 µM), for the others: at the top dose activity, negative = less viability, most hits filed as cytotoxic;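 further: NT is the 2HG producing partner of a matched IDH1 knockdown line; potency means the concentration at half of the fitted maximal effect; 0% = DMSO-treated cells and -100% = media-only wells without cells; nearly all actives have a fitted effect of over 55% in size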
#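 Fibrosarcoma NT cells, 750 per well in 5% FBS RPMI, were exposed to compound for 48 hours. Viability: CellTiter-Glo luminescence.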
# TDP1 cell noCPT: qHTS for Inhibitors of human tyrosyl-DNA phosphodiesterase 1 (TDP1): qHTS in cells in absence of CPT; DT40 Tdp1-/- hTDP1 cells, no CPT, ATP luminescence, 48 h; Potency, µM (series often up to 46.2 µM), without a hit: at the highest dose activity change, negative = growth inhibition, most hits filed as inhibitors; 420,000 compounds, 15% hits; AID 686978, 2013; further: potency means the concentration at half of the fitted maximal effect; nearly all actives have a fitted effect of over 55% in size
#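 DT40 Tdp1-/-;hTDP1 cells, no CPT (DMSO vehicle only), 400 cells/well; compounds pin-transferred; ≥48 hr, 37 °C; CellTiter-Glo 30 min RT dark, luminescence read.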
# * = called active by the depositor; i = inactive; ? = inconclusive; nt = no result given; [ ] = remark or other dose. Unless noted, the call rests on the fitted dose curve; in most records, active means well fitted curve in the direction sought with a large enough effect; inconclusive means small, poorly fitted or top-dose-only effect, or another doubt; inactive means no such curve, though single readings can be large; an effect the other way counts as inactive or inconclusive. Unless noted, on the % scale 0 is the no-effect control and ±100 the full control effect.
SMILES,DT40 TDP1 CPT,IL1B secr inh,HT1080 IDH1KD tx,HT1080-NT tox,TDP1 cell noCPT
CCC(C(=O)NCCC(C)C)n1ccc2cc(S(=O)(=O)N3CCCCC3)ccc21 (configuration not stated),13µM*,7,?,?,8.2µM*
COC(=O)c1cc(=O)n(Cc2ccc(OC)c(OC)c2)c(=Nc2ccc(F)cc2)s1,16µM*,-23,-16%,?,15µM*
CC(=O)N=c1sccn1CC(=O)c1ccc([N+](=O)[O-])cc1,-16%,23,15%,4%,-3%
CN=C(Nc1cccc(OC)c1)SC1CC(=O)N(c2ccc(C(=O)O)cc2)C1=O (configuration not stated),1%,10,13%,8%,-8%
O=c1c2ccccc2nnn1CSc1nnc(COc2ccc(Cl)cc2)n1Cc1ccco1,23µM*,-30,1%,-5%,21µM*
Cc1ccc(-c2nn(-c3ccccc3)cc2/C=N/NS(=O)(=O)c2ccccc2)cc1,29µM*,-21,?,?,?
CC(C(=O)NCc1ccccc1)N1Cc2ccccc2C1=O (configuration not stated),7%,nt,nt,nt,-10%
O=C(Nc1ccc(S(=O)(=O)N2CCCCC2)cc1)c1ccc(CN2CCc3ccccc3C2)cc1,10µM*,-3,?,?,4.6µM*
Cc1c(Cl)cccc1NC(CC(=O)c1ccccc1)C(=O)O (configuration not stated),15µM*,-3,2%,4%,?
COc1ccccc1CNc1ccccc1F,?,16,15%,2%,-19%
COC(=O)Cc1ccc(NC(=O)c2ccc(C(C)(C)C)cc2)cc1,?,-50*,-28%,-18%,?
O=C(c1ccc(CS(=O)c2ccccc2Cl)o1)N1CCN(C2CCCCC2)CC1 (configuration not stated),?,6,-26%,-5%,?
COc1cc(OC)cc(-c2c(-c3cccs3)c3cc(-c4ccc(OC)c(OC)c4)ccc3n2C)c1,9.2µM*,-17,1%,?,?
COc1ccc2c(c1)c(CC(=O)O)c(C)n2Cc1ccc(Cl)cc1,-11%,nt,nt,nt,-4%
O=C1NC(=S)SC1=Cc1ccccc1Br,?,-10,?,?,?
CCOC(=O)C1C(=O)C=C(/C=C/c2ccccc2)CC1c1ccc(Cl)cc1 (configuration not stated),29µM*,-26,-7%,-4%,?
COc1ccc(OCC(=O)N(Cc2cccs2)C2CCS(=O)(=O)C2)cc1 (configuration not stated),-2%,9,-3%,3%,1%
Cc1ccc(C)c(C(=O)N2CCC(c3nc4c(nnn4Cc4ccccc4)c(=O)[nH]3)CC2)c1,?,nt,nt,nt,8.2µM*
O=C(c1ccccc1)C(CCc1ccccn1)CCc1ccccn1,?,-16,-3%,-2%,16µM*
CC(=O)Nc1nc(-c2ccccc2)nc(-c2ccccc2OC(C)=O)n1,?,-50*,?,?,18µM*
COc1ccc(NCc2ccccc2[N+](=O)[O-])cc1OC,16µM*,-1,1%,-5%,16µM*
CC(C)C(=O)N1CCCC1(C)C(=O)N(C)Cc1cccc2ccccc12 (configuration not stated),-23%,15,18%,20%,-22%
CCOC(=O)c1cc2cc(OC)ccc2n1C1CCN(CCc2ccccc2)CC1,?,-10,18µM*,?,?
CCCOc1ccc(N2C(=O)CC(N(CCOC34CC5CC(CC(C5)C3)C4)C(C)=O)C2=O)cc1 (configuration not stated),-19%,-4,-3%,-3%,-29%
COC(=O)c1cc(=O)n(CCc2ccc(OC)c(OC)c2)c(=Nc2ccc(F)c(Cl)c2)s1,?,-104*,?,16µM*,?
SMILES,DT40 TDP1 CPT,IL1B secr inh,HT1080 IDH1KD tx,HT1080-NT tox,TDP1 cell noCPT
CC(=O)Nc1ccn(C2COC(COC(=O)c3ccccc3)O2)c(=O)n1 (configuration not stated),0.84µM*,nt,nt,nt,1.5µM*
CCCCOc1c(C(=O)Nc2ccccc2)nnn1-c1ccccc1,?,?,-5%,-8%,-26%
CCOC(=O)C1=C(C)NC(=S)NC1c1cccc(O)c1 (configuration not stated),-68%,nt,nt,nt,?
O=C1c2ccccc2C(=O)N1c1ccccn1,1%,nt,nt,nt,7%
CCN(CC)c1ccc(N=C2C(=O)Nc3ccccc32)cc1,6.5µM*,-89*,21µM*,?,5.8µM*
Cc1cc(F)ccc1C(O)c1ncc(-c2ccc(Oc3ccccc3)cc2)[nH]1 (configuration not stated),21µM*,1,?,?,?
N=C1/C(=C\c2ccc(Br)o2)C(=O)N=C2SC(CC(=O)N3CCCCC3)=NN12,6.5µM*,-10,2%,5%,7.3µM*
O=C(c1ccoc1)N1CCN(c2cc(-c3ccccc3)nc3cc(-c4ccccc4)nn23)CC1,18µM*,-3,?,-25%,16µM*
CCOc1ccc(NC(=O)CCc2nc3cccnc3n2Cc2ccc(OC)cc2)cc1,-2%,nt,nt,nt,?
O=C(COc1ccc(-c2ccccc2)cc1)N/N=C/c1cc(O)ccc1Br,?,-95*,?,-9%,16µM*
O=C(N/N=C/C=C/c1ccccc1)c1ccc(Br)cc1,-20%,-10,2%,-1%,-24%
CN(Cc1ccccc1)C(=O)CSc1c2c(nc3ccc(Cl)cc13)CCCC2,?,nt,nt,nt,16µM*
O=C(Cn1c(-c2ccccc2)c[n+]2ccsc12)c1ccc([N+](=O)[O-])cc1,23µM*,6,?,?,23µM*
COc1ccc(CNC(=O)C2=CC(c3ccc(C)cc3)=NS(=O)(=O)N2C)cc1,-19%,31,0%,15%,-10%
Cc1nc(NCc2ccco2)c2c(C)c(C)sc2n1,2.1µM*,-77*,2.8µM*,5.6µM*,1.8µM*
O=C(COC(=O)CCSc1ccccc1)Nc1ccccc1Br,2%,31,17%,11%,-5%
Cc1cc(C)c(S(=O)(=O)N2CCCC(C(=O)NCCC3=CCCCC3)C2)c(C)c1 (configuration not stated),?,-6,-7%,-1%[9.24 µM],21µM*
COc1ccccc1NC(=O)c1sc2nc(N3CCOCC3)c3c(c2c1N)CCCC3,?,i,5%,16%,?
CCC(=O)Nc1sc(Cc2ccccc2)c(C)c1C(N)=O,16µM*,-11,3%,-11%,?
CN(C)c1ccc(C(C(=O)NCc2ccccc2)N(Cc2cccnc2)C(=O)c2snc(C(N)=O)c2N)cc1 (configuration not stated),21µM*,-19,-27%,-12%,16µM*
Nc1nc(N)n(-c2ccccc2)c(=Nc2ccccc2)n1,1%,-6,7%,1%,7%
Cc1ccc(S(=O)(=O)N/N=C\c2cn(-c3ccccc3)nc2-c2ccccc2)cc1,2%,-8,0%,?,-3%
COc1cc(C(CCN2CCCCC2)c2c(OC)cc(OC)c3c(C)cc(=O)oc23)cc(OC)c1OC (configuration not stated),10µM*,12,-12%,-6%,10µM*
